The text below walks through data of the supplement of paper PMC6897291.

The subject of the assay is RIVA. Nature of the assay: growth inhibition by drug plus 177Lu-lilotomab satetraxetan (1 - RLU/untreated control) (fraction); higher = stronger inhibition. The settings on record: 177Lu-lilotomab satetraxetan 0.5 ug/ml. Here is the method:
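RIVA (RI-1) ABC-DLBCL cells were pretreated or not for 18 h with 0.5 ug/ml 177Lu-lilotomab satetraxetan (600 MBq/mg), washed and seeded (3000 cells/well) on 384-well plates pre-printed with the Selleck Cambridge Cancer Compound library. Viability was read by RealTime-Glo luminescence on days 3-6 after seeding. Effect = 1 - RLU/mean RLU of the 48 untreated no-drug control wells per plate; Bliss score = (M-E)/(1-Fa).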

As to `Cc1cc2c(C(C)C)c(O)c(O)c(C=O)c2c(O)c1-c1c(C)cc2c(C(C)C)c(O)c(O)c(C=O)c2c1O` [Gossypol], the “growth inhibition by drug plus 177Lu-lilotomab satetraxetan” value (“growth inhibition” for short) (10 nM, time (day): 3) was determined as 0.354; the “growth inhibition” value (10 nM, time (day): 4) came to 0.475; the “growth inhibition” value (10 nM, time (day): 5) was 0.501; the “growth inhibition” value (10 nM, time (day): 6) was found to be 0.51; the “growth inhibition” value (100 nM, time (day): 3) worked out at 0.233; the “growth inhibition” value (100 nM, time (day): 4) came to 0.353. Moreover, the “growth inhibition” value by setting is: (100 nM, time (day): 5) 0.38; (100 nM, time (day): 6) 0.364.

Regarding `O=C(Oc1ccc([N+](=O)[O-])cc1)N1CCC(C(O)(c2ccc3c(c2)OCO3)c2ccc3c(c2)OCO3)CC1`, the “growth inhibition” value came to 0.375 (10 nM, time (day): 3); 0.498 (10 nM, time (day): 4); 0.518 (10 nM, time (day): 5); 0.517 (10 nM, time (day): 6); 0.429 (100 nM, time (day): 3); 0.517 (100 nM, time (day): 4). Moreover, the “growth inhibition” value was found to be 0.523 (100 nM, time (day): 5) and 0.501 (100 nM, time (day): 6).

As for `O=C(O)c1nn(Cc2ccc(Cl)cc2Cl)c2ccccc12` [Lonidamine], the “growth inhibition” value by setting is: (10 nM, time (day): 3) 0.616; (10 nM, time (day): 4) 0.624; (10 nM, time (day): 5) 0.644; (10 nM, time (day): 6) 0.656; (100 nM, time (day): 3) 0.309; (100 nM, time (day): 4) 0.446. In addition, the “growth inhibition” value by setting is: (100 nM, time (day): 5) 0.459; (100 nM, time (day): 6) 0.45.

In the case of `CC(=O)Nc1ccc(OC[C@](C)(O)C(=O)Nc2ccc([N+](=O)[O-])c(C(F)(F)F)c2)cc1` [Andarine (GTX-007)], the “growth inhibition” value (10 nM, time (day): 3) came to 0.585; the “growth inhibition” value (10 nM, time (day): 4) came out at 0.603; the “growth inhibition” value (10 nM, time (day): 5) was determined as 0.615; the “growth inhibition” value (10 nM, time (day): 6) worked out at 0.608; the “growth inhibition” value (100 nM, time (day): 3) was found to be 0.404; the “growth inhibition” value (100 nM, time (day): 4) was 0.5. Also, the “growth inhibition” value is, setting by setting: (100 nM, time (day): 5) 0.511; (100 nM, time (day): 6) 0.533.

Turning to `CN(C)CCN(C)CCc1ccc(Cl)c(Cl)c1`, the “growth inhibition” value came out at 0.215 (10 nM, time (day): 3); 0.408 (10 nM, time (day): 4); 0.459 (10 nM, time (day): 5); 0.48 (10 nM, time (day): 6); 0.0519 (100 nM, time (day): 3); 0.192 (100 nM, time (day): 4). The “growth inhibition” value reads like this: (100 nM, time (day): 5) 0.22; (100 nM, time (day): 6) 0.211.
